± gives the standard deviation.
These sequences were tested on MILI (PIWIL2) piRISC loaded with L1MC piRNA (26 nt) (assay: pre-steady-state target cleavage rate (min^-1); guide: L1MC piRNA 5'p-UAACUAAAUACUAUGCAAGCUGUAGG; MIWI and MILI are mouse PIWI proteins and EfPiwi is from a freshwater sponge; tags in brackets are library labels; higher = faster piRNA-guided slicing of the target). Conditions: auxiliary factor: 500 nM mouse GTSF1.
Method in brief: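 The pre-steady-state cleavage rate was obtained by Cleave-'n-Seq with a burst-and-steady-state fit. A transcribed, DNA-blocked target RNA library (0.1 nM) was mixed with 1 nM active affinity-purified piRISC carrying one synthetic guide, with or without 500 nM GTSF1 partner protein, in HEPES–potassium acetate buffer at 33 °C for 0–8 or 0–960 min. Uncleaved targets were sequenced and normalised to depth and to weakly complementary targets, with three trials pooled and k3 capped at 0.0001 min^-1.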

Sequence | pre-steady-state target cleavage rate
UCCUCCUACAGCUUCCAUAGUAAUUAGUUA | 0.0149 ± 0.0069
UCCUGGAUGUCCUUGCAAAGUAUUUAGAUA | 0.0324 ± 0.012
UCCUGGUACAGCUUGCAUAGUUUUUAGAUA | 0.0378 ± 0.017
UCCUGGAUGUCGAUGCAUAGUAAUUAGUAA | 0.0439 ± 0.013
UCCUGCUACAGCUUGCUUAGUAUUUACAAA | 0.0114 ± 0.0054
UCCUGCUACAGCUUGCAUAGUAUUUUGUAA | 0.107 ± 0.032
UCCUGGAUGUGCUUGCCAUAGUAUUUAGUUA | 0.014 ± 0.0071
UCCUGGAACAGCUUGCAAUGUAUUUACAAA | 0.0552 ± 0.017
UCCUGGUACAGCUUGCAUCAGUAUUUAGUUA | 0.0101 ± 0.0042
UCCUGGAACAGCUUGCAUUGUAUUUAGAAA | 0.115 ± 0.028
UCCUGGAUCAGCUAGCAUAGUAUUUUCAAA | 0.0498 ± 0.013
UCCUGGUACAGCUUGCAUAGUAAAAAGUAA | 0.031 ± 0.013
UCCUGGAUGAGCUUGCAUAGUAUUUUCAUA | 0.0108 ± 0.0059
UCCUGGAUGUGCUAGCAUAGUAUUAAGUUA | 0.0987 ± 0.014
UCCUGGAUGUCCUUGCAUUGUAUUUAGAUA | 0.0401 ± 0.011
UCCUGGAUCAGCUUGCAUAGAAUUUACAAA | 0.00722 ± 0.0036
UCCUGCUACAGCUUGCAUACUAUUUAGAAA | 0.0482 ± 0.015

Sequence | pre-steady-state target cleavage rate
UCCUCCUACAGCUACCAUAGUAUUUAGUAA | 0.141 ± 0.023
UCCUGCUACAGCUUGCUUAGUAUUUACUUA | 0.11 ± 0.015
UCCUGCUACAGCUACGAUAGUAUUUAGAAA | 0.0517 ± 0.019
UCCUGGUACAGCUUGCAUAGUAUUUUCAAA | 0.109 ± 0.027
UCCUCGAUCAGCUUGCAUAGUAUUUUCAAA | 0.0652 ± 0.014
UCCUGCUACAGGAUGCAUAGUAUUUACAAA | 0.0053 ± 0.0037
UCCUGCUACAGCUUCGUUAGUAUUUAGUAA | 0.154 ± 0.033
UCCUGGAUCAGCUUGCAUUCUAUUUAGUAA | 0.0151 ± 0.0057
UCCUGCUACAGCUUGCAUCAGUAUUUAGUUA | 0.015 ± 0.0065
UCCUGGUACAGCUUGCAUAGUAUAUAGAAA | 0.0845 ± 0.028
UCCUGGAUGUCGAUGCAUAGAAUUUAGUUA | 0.0057 ± 0.0026
UCCUGGAACAGCUUGCAUAGUAUUAACUUA | 0.0356 ± 0.0096
UCCUGGAUGUCGAAGCACAGUAUUUAGUUA | 0.00819 ± 0.0038
UCCUCCUACUCCUUGCAUAGUAUUUUCAAA | 0.0534 ± 0.015
UCCUGGAUGUCCAUGCUUAGUAUUUAGUUA | 0.0223 ± 0.0087
UCCUGGUACAGCUUGCAUAGUAUUUACUAA | 0.0179 ± 0.0081

Same assay, conditions: auxiliary factor: none (no GTSF1)

Sequence | pre-steady-state target cleavage rate
UCCUGGAUGUCCUUGCAUACAUAAAUCAAA [g12:g19:cont:t1A] | < 0.0001
UCCUGGAUGUCGAACCAUAGUAUUAAGUAA | < 0.0001
UCCUGGAUGUCGAACGUUAGUAUUUGUUA | < 0.0001
UCCUGGAUGUCGAACGUAUGUUUUAGUUA | < 0.0001
UCCUGGAUGUCGAACGUAUUUAUUUAGUUA | < 0.0001
UCCUGGAUGUGCUUGCAUACUUUUUAGUUA | 0.0037 ± 0.0027
UCCUGGAUGUCGUUGCAAAGUUUUUAGUUA | 0.00384 ± 0.0022
